In all, about 52,000 compounds went through this assay and about 4,300 (8.3%) were called active. This is one part of a sample in which actives are shown more often than they occur. Cut-off read from the data, not from the text of the source: active = survival mostly below about 52% (no sharp cut-off); inactive = mostly above about 56%.
What follows are compounds tested on DeltatarO mutant (assay: growth inhibition of S. aureus wild type versus tarO mutant, primary screen, teichoic acid synthesis inhibitors, RN4220, OD600 (AID 463173)). Details: OD600, 18 h, active compounds read low, screened at 18.75 µg/mL (by protocol).

Structure (SMILES) | survival
C=CCN=C1SC(C)C(=O)N1S(=O)(=O)c1ccccc1 (configuration not stated) | 57% (inactive)
CCc1ccc(CN(C(=O)c2nc(SC)ncc2Cl)C2CCS(=O)(=O)C2)cc1 (configuration not stated) | 71% (inactive)
Cc1cc(C)n(-c2n[nH]c(=S)c3ccccc23)n1 | 81% (inactive)
CCOc1ccc(NC(=O)c2cc3c(s2)-c2ccccc2OC3)cc1 | 95% (inactive)
CN(C)c1ccc(CN(CC2CCCO2)C(=O)COc2ccc(Cl)cc2)cc1 (configuration not stated) | 59% (inactive)
O=C(Nc1nnc(S(=O)(=O)N2CCCC2)s1)c1ccccc1Br | 36% (active)
Cc1ccc2oc(-c3ccccc3C)nc2c1 | 105% (inactive)
Cc1cc(N2CCN(c3cc(Cl)ccc3C)CC2)n2nc(-c3ccccc3)nc2n1 | 77% (inactive)
CCCCC(=O)Nc1nnc(S(=O)(=O)N(C)Cc2ccccc2)s1 | 91% (inactive)
Cc1cc(C)c2c(CC(=O)Nc3ccc(S(=O)(=O)Nc4ncccn4)cc3)coc2c1 | 83% (inactive)
CCc1ccc(OCc2nc(-c3ccc(-n4cccc4)cc3)no2)cc1 | 82% (inactive)
COc1ccccc1CNC(=O)CCCCn1c(=O)c2ccccc2n(Cc2ccccc2F)c1=O | 93% (inactive)
O=c1cc(-c2ccc(F)cc2)nc(SCc2nc(-c3cccc(C(F)(F)F)c3)no2)[nH]1 | 99% (inactive)
CSc1ccc(CCNC(=O)c2cnn(-c3ccccc3)c2-n2cccc2)cc1 | 46% (active)
CCc1ccc(S(=O)(=O)c2nnn3c2nc(NCc2cccc(OC)c2)c2cc(Cl)ccc23)cc1 | 105% (inactive)
O=C(O)c1cccc(N=C2NC(=O)C(CO)(CO)S2)c1 | 89% (inactive)
CCOC(=O)c1ccccc1NC(=O)CSc1cc(C)[nH]c(=O)n1 | 88% (inactive)
CCS(=O)(=O)c1nnnn1-c1ccccc1 | 9% (active)
COc1cccc(-c2nc(S(=O)(=O)c3ccc(C)cc3)c(N3CCCCC3)o2)c1 | 47% (inactive)
CN1CC2(C)CN(C(=O)c3ccccc3Cl)CC(C)(C1)C2 | 88% (inactive)
CCOc1cc(-c2ccc(OC(=O)c3ccccc3Cl)c(OC)c2)cc(=O)c2c(C)oc(C)c12 | 69% (inactive)

Structure (SMILES) | survival
CC(C)Oc1ccc(CNC(=O)Cc2ccc(NC(=O)N3CCSc4ncccc43)cc2)cc1 | 102% (inactive)
CCOc1ccc(NS(=O)(=O)c2ccc3[nH]cc(C(=O)NC4CCCC4)c(=O)c3c2)cc1 | 39% (active)
COc1ccccc1NC(=O)CN1C(=O)c2cccc3cccc1c23 | 62% (inactive)
Cc1ccc(N2C(=O)C(CC(=O)Nc3ccc(F)cc3)N(Cc3ccc4c(c3)OCO4)C2=O)cc1 (configuration not stated) | 70% (inactive)
Cc1ccc(C)c(CN2C(=O)c3ccccc3S(=O)(=O)c3ccc(C(=O)N4CCN(c5ccccc5F)CC4)cc32)c1 | 79% (inactive)
CCN(Cc1ccccc1)C(=O)c1nn(-c2ccc(OC)cc2)c(=O)c2c1c1ccccc1n2C | 68% (inactive)
COc1cccc(C(=O)Nc2nc(-c3nnn(-c4ccccc4C(F)(F)F)c3C)ns2)c1 | 87% (inactive)
Cn1c2ccccc2c2nnc(SCC(N)=O)nc21 | 76% (inactive)
Cc1cc(C)cc(-n2cnc3cc(C(=O)NCCc4ccccc4)ccc32)c1 | 78% (inactive)
O=C(Nc1cc(-c2nc3ccccc3o2)ccc1Cl)c1cc([N+](=O)[O-])ccc1N1CCOCC1 | 57% (inactive)
CCCCCOc1ccc(Cn2c(=O)oc3ccccc32)cc1 | 124% (inactive)
COc1cccc(CNC(=O)CSC2=Nc3ccccc3N=C(c3ccc(F)cc3)C2)c1 | 117% (inactive)
CCNc1ccc(-c2nc(-c3ccccn3)no2)cc1[N+](=O)[O-] | 60% (inactive)
COc1ccc(NC(=O)C2CCC(CNS(=O)(=O)c3ccc4c(c3)C(C)(C)C(=O)N4C)CC2)cc1 (configuration not stated) | 54% (inactive)
CC(C)c1ccc(/C=C(\C#N)c2nc(-c3ccc(O)cc3)cs2)cc1 | -1% (active)
CC(=O)Nc1ccc(NC(=O)c2nc(S(=O)(=O)Cc3ccc(F)cc3)ncc2Cl)cc1 | 32% (active)
CC(=O)N1CCc2cc(Br)cc(S(=O)(=O)CCC(=O)N3CCN(c4ccccc4)CC3)c21 | 53% (active)
CCN(c1ccccc1)S(=O)(=O)c1ccc(Cl)cc1 | 92% (inactive)
CCc1ccc2oc(-c3cc(NC(=O)c4cccs4)ccc3Cl)nc2c1 | 19% (active)
CC(C)(C)C(=O)Nc1ccc(Cl)c(-c2nc3ccccc3[nH]2)c1 | 44% (inactive)
CC(C)(C)c1ccc(C(=O)N2CCC(C(=O)O)CC2)cc1 | 68% (inactive)

Structure (SMILES) | survival
COc1cc(OC)c(C(=O)NCc2nc(-c3ccccc3)no2)cc1OC | 41% (active)
O=C(CSc1ccc(-c2cccs2)nn1)Nc1ccccc1 | 76% (inactive)
CC(=O)Nc1ccc(NS(=O)(=O)c2c(C(=O)N3CCC(C)CC3)c(C)n(C)c2C)cc1 | 20% (active)
COc1ccc(C2=NS(=O)(=O)N(C)C(C(=O)Nc3ccc(OC(F)(F)F)cc3)=C2)cc1 | 48% (active)
COc1ccc(-c2cc(C(=O)Oc3cccc(C)c3)c3cc(C)ccc3n2)cc1 | 13% (active)
COc1ccccc1C(=O)Nc1nnc(S(=O)(=O)N2CCCCCC2)s1 | 56% (active)
COc1ccc(CCNC(=O)c2cc(=O)[nH]c3ccc(S(=O)(=O)N4CCCCC4C)cc23)cc1OC (configuration not stated) | 117% (inactive)
CCOC(=O)c1c(C)sc(-c2c(-c3cc(C)ccc3C)[nH]c3c2c(=O)n(C)c(=O)n3C)c1O | 105% (inactive)
COc1cccc(CNC(=O)c2ccc(-c3nc(CS(=O)c4ccccc4)c(C)o3)cc2)c1 (configuration not stated) | 92% (inactive)
COc1ccc(CCNC(=O)C2CCCN(S(=O)(=O)c3ccc4c(c3)oc(=O)n4C)C2)cc1OC (configuration not stated) | 72% (inactive)
Cc1cc(N2CCCCC2)nc2ccc(NC(=O)c3ccc(F)cc3)cc12 | 51% (inactive)
CN1CCSc2ccc(C(=O)NCc3ccccc3F)cc21 | 134% (inactive)
COc1nnc(-c2ccc(N3CCCCC3)c(NC(=O)c3ccc(C)cc3)c2)c2ccccc12 | 26% (active)
CC(=O)c1ccc(NC(=O)CSc2ccc3nc(-c4ccccc4)cn3n2)cc1 | 89% (inactive)
O=C(CSc1nc2c(oc3ccccc32)c(=O)n1-c1ccccc1)Nc1ccccc1F | 66% (inactive)
COc1ccccc1NC(=O)C1CCN(S(=O)(=O)c2cn(C)cn2)CC1 | 69% (inactive)
Cn1c(=O)c2c(nc(Oc3ccc(C#N)cc3)n2Cc2ccc(Cl)cc2Cl)n(C)c1=O | 106% (inactive)
O=C(CSc1nnc(CNC(=O)c2c(F)cccc2Cl)o1)Nc1cccc(F)c1 | 82% (inactive)
Cc1ccccc1OCCn1c(CCNC(=O)C(C)(C)C)nc2ccccc21 | 82% (inactive)
CCc1ccc(-c2cn3c(n2)sc2cc(C(=O)NC4CCCCCC4)ccc23)cc1 | 79% (inactive)
